# According to the supplement of paper PMC8728848:
# Many of the other results were omitted from the sample, so the strongest signals are more common in it than they were.
# B1: GS7807E-bfa-538-23-538 (Bacteroides fragilis) (protein)
# chain: TDSFESFNTNEAGFDNDSKKQDFNYYGIPLGIIQQGIYFNYDWGSGKNWPFQTMQNLGADLFSGYVHDFNPFNEGKNNSTYYMMDGWNGSTWDNTYGYIMPEVQKSETINEKDNIGFFGITKILKVELMHRLSDLYGPIVYTQFGSKTGSTPDTQQEAYKAFFNDLDTGIAKIREYQKANPDIESFAKFDILMPQGKRTFSEWIRFANSLRLRLAVRIAMADSKLAVAEAQKALTDEEGLLEGNDEVVAVSTSSGYTNPFGEINKAWGEVFMNANMESLLVGYEDPRMEKYFDKATGSDATSLIDYKGTYKGIRQGTGFSHKNYNGHSKSTITQQTDAVLMTPAEVWFLRAEAALRGWSSESVKDCYEKGVKASFAQWGAAGAEAYLESDRKPSDYVDAFKAANNVKAVNTLTPKWDDAAGNEDKLGRIITQKWLAMFPEGGEAWAEQRRTGYPRLFPVLVNQSEGTVDTNLGPRRLNFFVGIKTTNPEQYTQLVNALGGIDNCGTRLWWDTGRNF
# Assays:
# Test in all cases: glycan array binding signal (z-score within array); higher = stronger binding
# Settings in all cases: glycan notation: IUPAC condensed, linker removed
# Glc(a1-4)Glc = target: Glc(a1-4)Glc
# Summary of the method: (§1)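 The binding signal is a Z-score computed within each array. Data were drawn from 3228 arrays in the Consortium for Functional Glycomics database, restricted to those with a known protein sequence. Scores were averaged over arrays of the same protein sequence at different concentrations or buffers, and over linkers, and negative values can be taken as non-binding.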
# GlcA(b1-3)GlcNAc = target: GlcA(b1-3)GlcNAc
# Summary of the method: as §1
# [1] = target: GlcNAc(a1-4)Gal(b1-4)GalNAc
# Summary of the method: as §1
# [2] = target: GlcNAc(a1-4)Gal(b1-4)GlcNAc(b1-3)Gal(b1-4)GlcNAc
# Summary of the method: as §1
# [3] = target: GlcNAc(b1-3)Gal(b1-4)GlcNAc(b1-3)Gal(b1-4)GlcNAc(b1-3)Gal(b1-4)GlcNAc(b1-2)Man(a1-3)[GlcNAc(b1-3)Gal(b1-4)GlcNAc(b1-3)Gal(b1-4)GlcNAc(b1-3)Gal(b1-4)GlcNAc(b1-2)Man(a1-6)]Man(b1-4)GlcNAc(b1-4)[Fuc(a1-6)]GlcNAc
# Summary of the method: as §1
# [4] = target: GlcNAc(b1-3)Gal(b1-4)GlcNAc(b1-3)Gal(b1-4)GlcNAc(b1-3)Gal(b1-4)GlcNAc(b1-3)Gal(b1-4)GlcNAc(b1-2)Man(a1-3)[GlcNAc(b1-3)Gal(b1-4)GlcNAc(b1-3)Gal(b1-4)GlcNAc(b1-3)Gal(b1-4)GlcNAc(b1-3)Gal(b1-4)GlcNAc(b1-2)Man(a1-6)]Man(b1-4)GlcNAc(b1-4)[Fuc(a1-6)]GlcNAc
# Summary of the method: as §1
# [5] = target: GlcNAc6S(b1-3)Gal(b1-4)GlcNAc
# Summary of the method: as §1
# [6] = target: Man(a1-3)[Man(a1-6)]Man(a1-6)[Man(a1-3)]Man(b1-4)GlcNAc(b1-4)GlcNAc
# Summary of the method: as §1
# [7] = target: Man(a1-3)[Man(a1-6)]Man(b1-4)GlcNAc(b1-4)GlcNAc
# Summary of the method: as §1
# [8] = target: Neu5Ac(a2-3)Gal(b1-3)GalNAc6S
# Summary of the method: as §1
# [9] = target: Neu5Ac(a2-3)Gal(b1-4)GlcNAc(b1-2)Man
# Summary of the method: as §1
# [10] = target: Neu5Ac(a2-3)Gal(b1-4)GlcNAc(b1-2)[Neu5Ac(a2-3)Gal(b1-4)GlcNAc(b1-4)]Man(a1-3)[GlcNAc(b1-4)][Neu5Ac(a2-3)Gal(b1-4)GlcNAc(b1-2)[Neu5Ac(a2-3)Gal(b1-4)GlcNAc(b1-6)]Man(a1-6)]Man(b1-4)GlcNAc(b1-4)GlcNAc
# Summary of the method: as §1
# [11] = target: Neu5Ac(a2-3)Gal(b1-4)GlcNAc(b1-2)[Neu5Ac(a2-3)Gal(b1-4)GlcNAc(b1-6)]Man(a1-6)[Neu5Ac(a2-3)Gal(b1-4)GlcNAc(b1-2)Man(a1-3)]Man(b1-4)GlcNAc(b1-4)GlcNAc
# Summary of the method: as §1
# [12] = target: Neu5Ac(a2-3)Gal(b1-4)GlcNAc(b1-6)GalNAc
# Summary of the method: as §1
# [13] = target: Neu5Ac(a2-6)Gal(b1-4)GlcNAc
# Summary of the method: as §1
# [14] = target: Neu5Ac(a2-6)Gal(b1-4)GlcNAc(b1-2)Man(a1-3)[Neu5Ac(a2-3)Gal(b1-4)GlcNAc(b1-2)Man(a1-6)]Man(b1-4)GlcNAc(b1-4)GlcNAc
# Summary of the method: as §1
# [15] = target: Neu5Ac(a2-6)Gal(b1-4)GlcNAc(b1-2)Man(a1-6)[Gal(b1-4)GlcNAc(b1-2)Man(a1-3)]Man(b1-4)GlcNAc(b1-4)GlcNAc
# Summary of the method: as §1
# [16] = target: Neu5Ac(a2-6)Gal(b1-4)GlcNAc(b1-3)Gal(b1-3)GlcNAc
# Summary of the method: as §1
# [17] = target: Neu5Ac(a2-6)GlcNAc(b1-4)GlcNAc(b1-4)GlcNAc
# Summary of the method: as §1
# [18] = target: Neu5Ac(a2-8)Neu5Ac(a2-8)Neu5Ac(a2-3)[GalNAc(b1-4)]Gal(b1-4)Glc
# Summary of the method: as §1
binder,measurement,setting,value
B1,glycan array binding signal (z-score),Glc(a1-4)Glc,-0.685
same,glycan array binding signal (z-score),GlcA(b1-3)GlcNAc,-0.585
same,glycan array binding signal (z-score),[1],-0.527
same,glycan array binding signal (z-score),[2],-0.642
same,glycan array binding signal (z-score),[3],-0.408
same,glycan array binding signal (z-score),[4],-0.491
same,glycan array binding signal (z-score),[5],3.84
same,glycan array binding signal (z-score),[6],3.45
same,glycan array binding signal (z-score),[7],-0.656
same,glycan array binding signal (z-score),[8],-0.669
same,glycan array binding signal (z-score),[9],2.92
same,glycan array binding signal (z-score),[10],-0.734
same,glycan array binding signal (z-score),[11],0.242
same,glycan array binding signal (z-score),[12],0.432
same,glycan array binding signal (z-score),[13],-0.395
same,glycan array binding signal (z-score),[14],-0.678
same,glycan array binding signal (z-score),[15],3.21
same,glycan array binding signal (z-score),[16],-0.187
same,glycan array binding signal (z-score),[17],-0.677
same,glycan array binding signal (z-score),[18],2.93
